According to PubChem BioAssay (NCATS):
Inconclusive results are not listed. Active and inactive are the calls of the source. The call rests on the fitted dose curve; in most records, active means well fitted curve in the direction sought with a large enough effect; inconclusive means small, poorly fitted or top-dose-only effect, or another doubt; inactive means no such curve, though single readings can be large; an effect the other way counts as inactive or inconclusive.

Tests used:
[1] = MultiTox-Fluor Cytotoxicity Assay - LYMP1-001 - Live Cells (AID 947)
[2] = Cell Viability - LYMP1-002 - Assay at 16 hr (AID 948)
Outline: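 Seed 2500 LYMP1-002 cells per well in complete medium and hold 5 hr at 37 C. Add compound across a concentration series and incubate 16 hr at 37 C. Add CellTiter-Glo, wait 30 min at room temperature, read luminescence.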

[3] = MultiTox-Fluor Cytotoxicity Assay - LYMP1-002 - Live Cells (AID 955);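 further: cells exposed to compound for 16 hours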
Outline: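 In this qHTS viability format, lymphoblastoid cells (LYMP1-002, human) received compound for 16 hr at 37 C. Fluorogenic GF-AFC cleavage by viable cells was detected at 405/510 nm after 1 h at room temperature.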

[4] = MultiTox-Fluor Cytotoxicity Assay - LYMP1-002 - Dead Cells (AID 960); further: nearly all actives have a fitted effect of over 60% in size
Outline: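 Concentration-dependent increases in membrane-leaked protease activity are quantified in LYMP1-002 cells after 16 hr treatment; values are normalized against DMSO and tetraoctylammonium bromide (15 uM) controls and AC50 derived by Hill modeling.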

[5] = MultiTox-Fluor Cytotoxicity Assay - LYMP1-003 - Dead Cells (AID 961); further: nearly all actives have a fitted effect of over 70% in size
Outline: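 Acute toxicity is scored as increased dead-cell protease activity in human lymphoblastoid LYMP1-003 cells after 16 h compound exposure in complete culture medium. Activity is normalized to DMSO basal and 15 uM tetraoctylammonium bromide as full response.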

[6] = MultiTox-Fluor Cytotoxicity Assay - LYMP1-003 - Live Cells (AID 962);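 further: cells exposed to compound for 16 hours at 37 °C; cytotoxic hits lower the live-cell protease signal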
Outline: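 Human lymphoblastoid line LYMP1-003 in complete culture medium, treated 16 hr with titrated compounds. Viable cells quantified via cell-permeant GF-AFC substrate fluorescence; AC50 derived by Hill fitting.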

[7] = Cell Viability - LYMP1-003 - Assay at 24 hr (AID 963)
Outline: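 The lymphoblastoid line was treated with titrated compounds for 24 hours, and viable cell number estimated from luciferase-based ATP luminescence.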

[8] = Cell Viability - LYMP1-003 - Assay at 40 hr (AID 964); further: series mostly up to about 92 µM; nearly all actives have a fitted effect of over 60% in size
Outline: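 Acute toxicity is scored as a concentration-dependent loss of intracellular ATP in LYMP1-003 cells (2500/well, complete medium) after 40 hr at 37 C, measured by CellTiter-Glo luminescence; AC50 values derive from standard Hill modelling.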

[9] = Cell Viability - LYMP2-003 (AID 965);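 further: cells exposed to compounds for 24 h before reading; nearly all actives have a fitted effect of over 50% in size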
Outline: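 Seed 2500 lymphoblastoid cells/well; incubate 5 hr, 37 C; add compounds; incubate 24 hr, 37 C; add CellTiter-Glo, 30 min RT; read luminescence. AC50 from Hill fit.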

[10] = Cell Viability - LYMP2-004 (AID 966); further: nearly all actives have a fitted effect of over 65% in size
Outline: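 Viable-cell number estimated from ATP luminescence (CellTiter-Glo) in 2500 human lymphoblastoid cells/well after 24 hr at 37 C with compound. AC50 fitted to the standard Hill equation.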

[11] = Cell Viability - LYMP2-005 (AID 967);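 further: series mostly up to about 92 µM; cells exposed to compound for 24 h at 37 °C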
Outline: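 Acute cytotoxicity is scored as a concentration-dependent drop in intracellular ATP in human lymphoblastoid LYMP2-005 cells after 24 h compound treatment. ATP is quantified by luciferase luminescence, and AC50 is derived by Hill-equation modelling.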

[12] = Cell Viability - LYMP2-009 (AID 968);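 further: series mostly up to about 92 µM; cells exposed to compound for 24 h at 37 °C; nearly all actives have a fitted effect of over 55% in size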
[13] = Cell Viability - LYMP2-011 (AID 969); further: nearly all actives have a fitted effect of over 60% in size
Outline: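 Cells seeded at 2500 per well rest 5 hr before compound addition, then incubate 24 hr at 37 C. CellTiter-Glo reagent is added for 30 min at room temperature before luminescence detection.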

[14] = Cell Viability - LYMP2-013 (AID 970);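 further: series mostly up to about 92 µM; cells exposed to compound for 24 h at 37 °C; nearly all actives have a fitted effect of over 55% in size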
Outline: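 In complete culture medium, human lymphoblastoid cells were dosed for 24 hr at 37 C, with tetraoctylammonium bromide (6.4pM to 92 uM) as positive control. Viability reflects luciferase-based ATP signal; AC50 derived from concentration-response curves.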

[15] = Cell Viability - LYMP2-015 (AID 971); further: nearly all actives have a fitted effect of over 55% in size
Outline: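 AC50 values reflect Hill-model fits of ATP-based luminescence (CellTiter-Glo) from a human lymphoblastoid line, 2500 cells/well, treated 24 hr at 37 C.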

[16] = Cell Viability - LYMP2-017 (AID 972);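 further: series mostly up to about 92 µM; cells exposed to compound for 24 hours at 37 °C; nearly all actives have a fitted effect of over 55% in size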
Outline: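 In this qHTS format, lymphoblastoid cells in complete medium receive test compound for a day at 37 C before ATP content is quantified by luciferase luminescence. Reported AC50 figures come from standard Hill-equation curve fitting.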

[17] = Cell Viability - LYMP2-019 (AID 973)
Outline: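 AC50 values come from Hill-equation modelling of qHTS concentration-response curves, where viability is measured as luciferase-based ATP luminescence in the lymphoblastoid line after 24 hr compound exposure in complete culture medium.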

[18] = Cell Viability - LYMP2-021 (AID 974)
Outline: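 In qHTS format, compounds are tested against 2500 lymphoblastoid cells per well for 24 h; viable cell number is inferred from ATP-driven luciferase light, and Hill-equation fitting yields AC50 values.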

[19] = Cell Viability - LYMP2-023 (AID 975)
Outline: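 In this qHTS, ATP-based luciferase luminescence (CellTiter-Glo) is quantified in human lymphoblastoid cells after 24 hr compound treatment at 37 C; tetraoctylammonium bromide serves as positive control. Concentration-response curves are Hill-fitted to give AC50.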

Measured: Potency

C=CC(=O)OCCCC
inactive: all assays above

Cc1ccc(C)c(N)c1
not listed: [1]
inactive: all other assays above

O=C1CCC(=O)O1
not listed: [3]
inactive: all other assays above

O=C(O)c1c(Cl)cccc1Cl
not listed: [16]
inactive: all other assays above

CC=O
inactive: all assays above
